The full data set covers some 8,800 targets. This sample favours those with a hit. About 0.5% of all pairs of compound and target were hits. Values without a mark were called inactive.
Tests used:
Assay in all cases: log2 fold change, soluble protein after heating vs DMSO (PISA); higher = thermal stabilisation; K562 lysate, 10 uM; active = over 0.2 and 3.5 SD of the protein, either way, in both replicates (recomputed)
erlotinib = compound: C#Cc1cccc(Nc2ncnc3cc(OCCOC)c(OCCOC)cc23)c1 [erlotinib]
Procedure, shortened: (§1)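 Soluble protein was defined as the supernatant remaining after 21,000xg for 90 min, following pooling of heated aliquots and adjustment to 0.5% NP-40 at 4°C. Before that, crude K562 extract at 1 mg/mL protein in PBS pH 7.4 with 1 mM MgCl2 was treated with 10 μM compound for 30 min and heated for 3 min across 48°C-58°C. Quantification used TMTpro 16plex LC-MS/MS with channel sums equalised, and values are log-two fold changes in thermal stability relative to solvent controls from duplicates.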

[1] = compound: C/C(=N\NC(=O)C1=CC(=CC=C1)S(=O)(=O)N2CCOCC2)/C3=C(C=CC(=C3)Cl)O
Procedure, shortened: as §1

[2] = compound: C1=CC(=CC=C1C2=NC3=C(N2)C=C(C=C3)C(=O)N)OC4=CC=C(C=C4)Cl
Procedure, shortened: as §1

[3] = compound: C1=CC2=C(C=CC(=C2)/C=C\3/C(=O)NC(=NCC4=CC=CS4)S3)N=C1
Procedure, shortened: as §1

[4] = compound: C1=CC2=NC=CN=C2C=C1/C=C/3\C(=O)NC(=O)S3
Procedure, shortened: as §1

[5] = compound: C1=CC=C(C=C1)C2=NC(=C(N2)C3=CC=NC=C3)C4=CC(=C(C=C4)Cl)O
Procedure, shortened: as §1

[6] = compound: C1=CC=C2C(=C1)C3=NNC4=CC=CC(=C43)C2=O
Procedure, shortened: as §1

[7] = compound: C1CCN(C1)C(=O)NC2=CC=CC(=C2)NC3=NC=C(C(=N3)NCCC4=CN=CN4)Br
Procedure, shortened: as §1

[8] = compound: C1CN(CCC1(CC2=CC=C(C=C2)Cl)N)C3=NC=NC4=C3C=CN4
Procedure, shortened: as §1

IRAK-1-4 Inhibitor I = compound: C1COCCN1CCN2C3=CC=CC=C3N=C2NC(=O)C4=CC(=CC=C4)[N+](=O)[O-] [IRAK-1-4 Inhibitor I]
Procedure, shortened: as §1

ibrutinib = compound: C=CC(=O)N1CCC[C@@H](n2nc(-c3ccc(Oc4ccccc4)cc3)c3c(N)ncnc32)C1 [ibrutinib]
Procedure, shortened: as §1

[9] = compound: CC(=O)c1cnc2ccc(-c3cc(Cl)c(O)c(Cl)c3)nc2c1N[C@H]1CC[C@H](CN(C)C)CC1
Procedure, shortened: as §1

ralimetinib = compound: CC(C)(C)Cn1c(N)nc2ccc(-c3[nH]c(C(C)(C)C)nc3-c3ccc(F)cc3)nc21 [ralimetinib]
Procedure, shortened: as §1

[10] = compound: CC(C)(O)CC(=O)NCCn1ccc2ncnc(Nc3ccc(Oc4cccc(C(F)(F)F)c4)c(Cl)c3)c21
Procedure, shortened: as §1

[11] = compound: CC(C)C1=C2N=C(C=C(N2N=C1)NCC3=CC=CC=C3)NCCCCCCN
Procedure, shortened: as §1

[12] = compound: CC1=C(C(CC(=O)N1)C2=CC=C(C=C2)C(F)(F)F)C(=O)NC3=C(C=C4C(=C3)C=NN4)F
Procedure, shortened: as §1

[13] = compound: CC1=C(C2=C(C=C1)C(=O)C3=CC=CC=C3N2CCCN)C
Procedure, shortened: as §1

[14] = compound: CC1=C(C=C(C=C1)NC(=O)C2=CC(=CC=C2)C(C)(C)C#N)NC3=CC4=C(C=C3)N=CN(C4=O)C
Procedure, shortened: as §1

[15] = compound: CC1=C(C=C(C=C1)NC(=O)C2=CC(=CC=C2)N(C)C)NC(=O)C3=CC=C(C=C3)O
Procedure, shortened: as §1

[16] = compound: CC1=CC=C(C=C1)SC2=C3C=C(SC3=CN=C2)C(=O)N
Procedure, shortened: as §1

Chain of UniProt Q9H3Q1 (Q9H3Q1 whole entry, looked up): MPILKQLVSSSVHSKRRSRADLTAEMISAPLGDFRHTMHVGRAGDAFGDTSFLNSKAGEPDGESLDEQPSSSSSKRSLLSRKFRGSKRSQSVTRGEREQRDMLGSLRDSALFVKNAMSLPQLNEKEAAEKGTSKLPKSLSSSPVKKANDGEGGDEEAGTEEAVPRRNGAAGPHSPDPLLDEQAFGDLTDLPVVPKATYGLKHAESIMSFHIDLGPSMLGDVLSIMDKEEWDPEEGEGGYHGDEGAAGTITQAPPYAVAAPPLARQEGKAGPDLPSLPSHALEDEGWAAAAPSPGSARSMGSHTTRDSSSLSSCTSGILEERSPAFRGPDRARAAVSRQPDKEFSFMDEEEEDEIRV
Chain of UniProt Q14692 (Q14692 whole entry, looked up): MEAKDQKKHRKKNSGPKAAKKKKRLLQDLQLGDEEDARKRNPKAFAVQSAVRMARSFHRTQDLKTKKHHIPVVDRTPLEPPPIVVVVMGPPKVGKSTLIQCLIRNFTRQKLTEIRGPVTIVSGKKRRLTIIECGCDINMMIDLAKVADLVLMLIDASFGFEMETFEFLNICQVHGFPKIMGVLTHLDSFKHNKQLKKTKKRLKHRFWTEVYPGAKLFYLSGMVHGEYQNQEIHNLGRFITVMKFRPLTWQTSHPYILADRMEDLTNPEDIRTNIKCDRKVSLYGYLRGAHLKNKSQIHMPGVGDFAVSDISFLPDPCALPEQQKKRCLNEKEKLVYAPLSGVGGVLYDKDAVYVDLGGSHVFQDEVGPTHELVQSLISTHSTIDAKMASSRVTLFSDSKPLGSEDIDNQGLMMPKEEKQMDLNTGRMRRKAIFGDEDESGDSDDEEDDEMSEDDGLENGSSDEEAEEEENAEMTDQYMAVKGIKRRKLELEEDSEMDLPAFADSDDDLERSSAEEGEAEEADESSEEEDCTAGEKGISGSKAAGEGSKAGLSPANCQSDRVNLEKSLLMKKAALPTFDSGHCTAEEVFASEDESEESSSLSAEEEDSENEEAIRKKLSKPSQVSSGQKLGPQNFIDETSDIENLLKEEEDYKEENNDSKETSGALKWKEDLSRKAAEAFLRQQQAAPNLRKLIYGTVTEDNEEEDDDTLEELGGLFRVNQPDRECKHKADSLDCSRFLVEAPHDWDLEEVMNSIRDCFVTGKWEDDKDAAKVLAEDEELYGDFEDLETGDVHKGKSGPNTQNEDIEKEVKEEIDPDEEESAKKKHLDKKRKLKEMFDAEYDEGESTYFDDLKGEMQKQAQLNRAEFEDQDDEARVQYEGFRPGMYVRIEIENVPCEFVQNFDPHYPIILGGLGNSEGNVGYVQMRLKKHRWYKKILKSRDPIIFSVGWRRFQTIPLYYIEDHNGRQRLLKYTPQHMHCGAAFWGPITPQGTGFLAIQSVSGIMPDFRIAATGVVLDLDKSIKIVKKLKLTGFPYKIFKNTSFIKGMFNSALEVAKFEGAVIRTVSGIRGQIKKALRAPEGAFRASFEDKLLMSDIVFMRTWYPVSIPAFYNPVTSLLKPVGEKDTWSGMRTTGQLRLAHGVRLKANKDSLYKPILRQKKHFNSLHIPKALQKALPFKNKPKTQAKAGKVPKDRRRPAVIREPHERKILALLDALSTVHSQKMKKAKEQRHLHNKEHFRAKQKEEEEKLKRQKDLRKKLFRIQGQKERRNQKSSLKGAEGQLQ
Chain of UniProt Q92879 (Q92879 whole entry, looked up): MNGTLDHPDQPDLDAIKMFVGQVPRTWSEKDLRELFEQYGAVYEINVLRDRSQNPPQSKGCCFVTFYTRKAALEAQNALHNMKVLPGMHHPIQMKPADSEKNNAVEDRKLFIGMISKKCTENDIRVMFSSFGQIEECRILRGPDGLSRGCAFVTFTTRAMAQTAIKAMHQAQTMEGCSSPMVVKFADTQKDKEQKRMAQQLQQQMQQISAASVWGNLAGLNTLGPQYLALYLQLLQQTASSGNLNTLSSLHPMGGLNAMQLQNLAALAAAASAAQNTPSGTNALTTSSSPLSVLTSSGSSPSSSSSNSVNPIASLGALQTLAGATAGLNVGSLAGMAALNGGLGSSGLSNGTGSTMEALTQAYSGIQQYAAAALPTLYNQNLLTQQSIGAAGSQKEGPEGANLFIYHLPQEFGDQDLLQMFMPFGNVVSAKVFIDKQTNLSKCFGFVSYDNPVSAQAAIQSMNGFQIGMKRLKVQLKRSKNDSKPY
Chain of UniProt O75808 (O75808 whole entry, looked up): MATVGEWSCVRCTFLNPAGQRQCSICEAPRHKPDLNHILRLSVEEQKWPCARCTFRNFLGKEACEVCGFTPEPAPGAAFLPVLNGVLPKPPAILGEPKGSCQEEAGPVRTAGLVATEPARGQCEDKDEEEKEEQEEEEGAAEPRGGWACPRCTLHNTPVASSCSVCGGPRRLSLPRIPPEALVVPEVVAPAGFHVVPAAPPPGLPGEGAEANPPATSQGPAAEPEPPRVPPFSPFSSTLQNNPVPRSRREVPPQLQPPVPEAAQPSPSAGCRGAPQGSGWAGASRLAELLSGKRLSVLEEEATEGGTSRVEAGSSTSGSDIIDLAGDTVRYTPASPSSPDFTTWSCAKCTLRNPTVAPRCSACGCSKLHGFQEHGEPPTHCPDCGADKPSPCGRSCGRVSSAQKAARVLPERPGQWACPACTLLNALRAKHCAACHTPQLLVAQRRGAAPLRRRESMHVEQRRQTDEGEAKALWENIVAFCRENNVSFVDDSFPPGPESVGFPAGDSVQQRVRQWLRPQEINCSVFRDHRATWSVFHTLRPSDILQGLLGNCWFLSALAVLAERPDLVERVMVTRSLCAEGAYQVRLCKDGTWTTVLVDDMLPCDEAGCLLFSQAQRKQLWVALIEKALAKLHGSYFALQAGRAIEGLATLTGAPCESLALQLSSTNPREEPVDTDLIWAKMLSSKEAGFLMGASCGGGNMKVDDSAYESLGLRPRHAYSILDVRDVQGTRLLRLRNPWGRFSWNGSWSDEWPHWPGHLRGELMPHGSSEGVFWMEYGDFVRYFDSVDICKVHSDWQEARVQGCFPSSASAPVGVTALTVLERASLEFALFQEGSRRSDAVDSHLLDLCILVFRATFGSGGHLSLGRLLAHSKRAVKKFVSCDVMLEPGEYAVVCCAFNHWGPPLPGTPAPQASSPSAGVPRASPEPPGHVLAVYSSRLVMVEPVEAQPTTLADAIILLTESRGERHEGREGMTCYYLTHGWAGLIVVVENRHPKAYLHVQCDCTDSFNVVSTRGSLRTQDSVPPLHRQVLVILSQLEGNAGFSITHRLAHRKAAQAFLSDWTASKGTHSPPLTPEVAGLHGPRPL
Chain of UniProt O43861 (O43861 whole entry, looked up): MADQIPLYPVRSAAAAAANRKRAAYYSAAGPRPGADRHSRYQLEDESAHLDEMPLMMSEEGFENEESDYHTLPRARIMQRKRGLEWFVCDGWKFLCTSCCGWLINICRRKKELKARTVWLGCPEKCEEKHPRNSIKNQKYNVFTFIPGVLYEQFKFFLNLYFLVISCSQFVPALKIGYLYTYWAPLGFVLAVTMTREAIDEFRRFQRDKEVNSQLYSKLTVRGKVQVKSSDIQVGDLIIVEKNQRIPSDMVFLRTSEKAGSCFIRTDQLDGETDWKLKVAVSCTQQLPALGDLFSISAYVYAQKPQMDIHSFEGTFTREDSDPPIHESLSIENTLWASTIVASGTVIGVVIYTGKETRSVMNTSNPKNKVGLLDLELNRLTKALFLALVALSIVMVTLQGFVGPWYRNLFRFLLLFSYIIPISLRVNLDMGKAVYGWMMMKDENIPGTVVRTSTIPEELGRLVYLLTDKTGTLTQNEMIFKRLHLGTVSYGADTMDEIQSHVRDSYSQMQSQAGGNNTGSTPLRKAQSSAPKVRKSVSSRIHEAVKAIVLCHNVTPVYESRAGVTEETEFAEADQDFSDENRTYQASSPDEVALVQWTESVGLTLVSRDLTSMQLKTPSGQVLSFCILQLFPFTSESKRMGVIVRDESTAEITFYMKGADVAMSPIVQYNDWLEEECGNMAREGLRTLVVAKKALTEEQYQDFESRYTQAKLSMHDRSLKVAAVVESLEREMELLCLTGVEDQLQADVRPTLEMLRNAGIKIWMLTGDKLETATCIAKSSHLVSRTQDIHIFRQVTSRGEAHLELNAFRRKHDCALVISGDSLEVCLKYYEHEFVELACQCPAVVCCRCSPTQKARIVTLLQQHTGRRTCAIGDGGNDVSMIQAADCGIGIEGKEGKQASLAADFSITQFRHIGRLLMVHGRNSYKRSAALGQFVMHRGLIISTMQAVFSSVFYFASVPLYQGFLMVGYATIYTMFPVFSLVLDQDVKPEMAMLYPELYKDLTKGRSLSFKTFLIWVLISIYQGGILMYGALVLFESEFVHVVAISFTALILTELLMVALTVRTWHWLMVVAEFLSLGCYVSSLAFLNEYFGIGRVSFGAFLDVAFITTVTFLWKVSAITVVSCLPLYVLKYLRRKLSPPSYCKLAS

Row | Target | log2 fold change (erlotinib) | log2 fold change [1] | log2 fold change [2] | log2 fold change [3] | log2 fold change [4] | log2 fold change [5] | log2 fold change [6] | log2 fold change [7] | log2 fold change [8] | log2 fold change (IRAK-1-4 Inhibitor I) | log2 fold change (ibrutinib) | log2 fold change [9] | log2 fold change (ralimetinib) | log2 fold change [10] | log2 fold change [11] | log2 fold change [12] | log2 fold change [13] | log2 fold change [14] | log2 fold change [15] | log2 fold change [16]
1 | BMS1 (UniProt Q14692) | -0.029 | -0.089 | -0.027 | 0.028 | -0.046 | 0.034 | 0.039 | 0.006 | 0.01 | -0.01 | 0.095 | 0.018 | 0.018 | -0.041 | -0.008 | -0.011 | 0.007 | 0.049 | 0.034 | 0.032
2 | CELF1 isoform 4 (UniProt Q92879) | -0.101 | -0.039 | 0.013 | 0.055 | 0 | -0.031 | -0.03 | -0.002 | -0.043 | -0.045 | 0.027 | -0.027 | 0.034 | -0.004 | 0.033 | 0.072 | 0.016 | -0.331 (active) | 0 | 0.025
3 | ATP9B (UniProt O43861) | 0.008 | -0.057 | 0.034 | 0.175 | -0.07 | 0.031 | 0.081 | 0.027 | -0.103 | -0.037 | -0.156 | 0.08 | -0.044 | -0.053 | -0.021 | 0.225 | 0.049 | 0 | 0.079 | -0.054
4 | CAPN15 (UniProt O75808) | 0.01 | 0.187 | -0.011 | -0.028 | -0.104 | -0.05 | 0.026 | 0.019 | 0.031 | 0.01 | 0.037 | -0.065 | 0.09 | 0.008 | -0.002 | 0.025 | 0.019 | 0.086 | 0.007 | 0.046
5 | ATXN2 (UniProt F8WB05) | 0.073 | -0.082 | 0.09 | -0.191 | -0.063 | -0.011 | -0.083 | -0.036 | 0.055 | -0.157 | -0.538 | -0.104 | 0 | 0.033 | 0.037 | – | 0.006 | 0.119 | -0.044 | 0.048
6 | CDC42EP4 (UniProt Q9H3Q1) | 0.025 | -0.053 | -0.005 | 0.017 | -0.109 | 0.007 | 0.044 | -0.069 | 0.054 | -0.055 | 0.07 | -0.014 | 0.034 | -0.006 | 0.01 | 0.024 | 0.026 | 0.155 | -0.018 | -0.035
